Screening results: PubChem, several laboratories
In the library only some 2.3% were active in any assay of this set; here they are far more common.
UBC13 polyUb: human UBC13 polyubiquitination inhibition; UBC13 polyubiquitin chain formation, TR-FRET; P61088; 330,000 compounds, 0.47% hits; AID 485273; inhibition, % at 20 µM; in the data active = inhibition above about 45%, passing the limit was not always enough
Target sequence (P61088 whole entry, looked up): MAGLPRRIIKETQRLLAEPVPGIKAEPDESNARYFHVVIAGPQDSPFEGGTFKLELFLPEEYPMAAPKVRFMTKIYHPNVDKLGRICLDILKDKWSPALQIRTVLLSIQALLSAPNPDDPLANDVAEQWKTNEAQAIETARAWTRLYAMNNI
MEKK2 WT-MEK5: raises or lowers MEK5 binding to wildtype human MEKK2 PB1 domain; Q9Y2U5; bead flow cytometry, Alexa488-MEK5 binding to MEKK2 WT; actives lie on both sides; binding response (% of control), % at 10 µM; 290,000 compounds, 1.1% hits; AID 1531; in the data active = binding response below about 67% or above about 130%
MEKK2 mut-MEK5: signal of MEK5 binding to mutant human MEKK2 PB1 domain; bead flow cytometry, Alexa488-MEK5 binding to MEKK2 mutant; percent response, % at 10 µM; 290,000 compounds, 0.35% hits; AID 1530; in the data active = percent response above about 24%, passing the limit was not always enough
MEKK3 PB1 HTS: raises or lowers MEK5 binding to the human MEKK3 PB1 domain. bead-based flow cytometry, Alexa488-MEK5 binding to MEKK3; actives lie on both sides; 0 = blocked by unlabeled MEK5, 100 = vehicle. binding response (% of control), % at 10 µM. 290,000 compounds, 1.4% hits. Q99759;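 active = binding response more than 3 SD above or below the average of its plate-row segment, actives on both sides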;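 also: Alexa488 bead fluorescence after subtracting the streptavidin-only scavenger bead signal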
MEKK2wt confirm: raises or lowers MEK5 binding to wildtype human MEKK2, retest | shares compounds with MEKK3 PB1 HTS | bead flow cytometry, Alexa488-MEK5 binding to MEKK2 WT; actives lie on both sides | binding response (% of control), % at 10 µM | 5,900 compounds, 2.4% hits; in the data active = binding response below about 16% or above about 210%; inactive = in between
MEKK2mut confirm: signal of MEK5 binding to mutant human MEKK2, retest; shares compounds with MEKK3 PB1 HTS; bead flow cytometry, Alexa488-MEK5 binding to MEKK2 mutant; percent response, % at 10 µM; 5,900 compounds, 2% hits; in the data active = percent response mostly above about 71%, no sharp cut-off; inactive = mostly below about 38%;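 also: higher means compound restores mutant binding toward wildtype level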
MEKK3 confirm: MEKK3-MEK5 PB1 inhibition, single concentration confirmation; shares compounds with MEKK3 PB1 HTS; bead flow cytometry, Alexa488-MEK5 binding to MEKK3; active compounds read low; binding response (% of control), % at 10 µM; 5,900 compounds, 1.8% hits; AID 1894;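 active = binding response below 72% of control, or above a set upper limit, though filed actives all read lower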;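 also: 100% = DMSO only wells and 0% = binding blocked by excess unlabeled MEK5; lower values mean stronger disruption of MEK5 binding to MEKK3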
The depositor's hits bear a star; . = no result shown; [ ] = remark or other dose.

SMILES | UBC13 polyUb | MEKK2 WT-MEK5 | MEKK2 mut-MEK5 | MEKK3 PB1 HTS | MEKK2wt confirm | MEKK2mut confirm | MEKK3 confirm
CC1CN(Cc2cc(=O)[nH]c(C3CC3)n2)CC(C)O1 (configuration not stated) | -12.2 | 3.0*[inhibitor] | -16.0 | 2.0*[inhibitor] | 106.0 | 5.0 | 103.0
NC(=O)CN1CCCN(S(=O)(=O)c2ccc(Br)cc2)CC1 | 0.1 | 3.0*[inhibitor] | -24.0 | 2.0*[inhibitor] | 100.0 | -4.0 | 98.0
Cc1cccc(CCN2CCN=C2Nc2ccccc2)c1 | -7.6 | . | . | . | . | . | .
O=C(Nc1ccccc1)/C(=C/c1cccnc1)NC(=O)c1ccco1 | 10.3 | 106.0 | 0.0 | 129.0* | 102.0 | 2.0 | 102.0
COc1ccc(C(=O)Nc2ccc(C)cc2C(=O)c2ccccc2)cc1 | 12.3 | 109.0 | 20.0 | 105.0 | . | . | .
O=C(CN(c1cccc([N+](=O)[O-])c1)S(=O)(=O)c1ccccc1)NCc1ccccc1 | 12.9 | 96.0 | -1.0 | 96.0 | . | . | .
COc1ccc(N(C)S(=O)(=O)c2ccc(Cl)c(C(=O)NNC(=O)c3ccccc3O)c2)cc1 | -9.0 | . | . | . | . | . | .
Cc1cc(C)c(S(=O)(=O)NCC(c2ccco2)N2CCc3ccccc3C2)c(C)c1 (configuration not stated) | -8.6 | . | . | . | . | . | .
O=C(Oc1coc(CSc2nnc(NC(=O)C3CC3)s2)cc1=O)c1c(F)cccc1F | -4.0 | 84.0 | -1.0 | 64.0*[inhibitor] | 102.0 | 5.0 | 107.0
O=C(Cn1c(=O)c2cccn2c2cccnc21)NCCCN1CCN(c2ccc(F)cc2)CC1 | 6.0 | 118.0 | 3.0 | 100.0 | . | . | .
COc1ccc(C)cc1NC(=O)CN1CCCC1c1ccc2c(c1)OCCCO2 (configuration not stated) | 1.3 | . | . | . | . | . | .
COc1cc(C(=O)N(C)CCOc2ccc(C)cc2)ccc1OC1CCN(C(C)=O)CC1 | -3.3 | 104.0 | 6.0 | 103.0 | . | . | .
CCN(CC)CCCNC(=S)N1CCN(c2nc(-c3ccc(F)cc3)cs2)CC1 | 15.7 | 186.0* | 27.0* | 110.0 | 143.0 | 31.0 | 107.0
CCOc1cc(/C=C2\CCn3c2nc2cc(Cl)ccc2c3=O)ccc1O | -10.9 | 94.0 | -7.0 | 97.0 | . | . | .
Cc1c(C(=O)NCc2ccc3c(c2)cc(C)n3C)cccc1[N+](=O)[O-] | 0.9 | 89.0 | -5.0 | 73.0*[inhibitor] | 98.0 | -10.0 | 98.0
Cc1cc(C(=O)NC(C)CCC(C)C)c2ccccc2n1 (configuration not stated) | 0.8 | 106.0 | 4.0 | 104.0 | . | . | .
O=C(NCc1ccc2c(c1)OCO2)c1ccc2c(c1)OCO2 | -9.5 | 103.0 | 10.0 | 101.0 | . | . | .
Oc1ccc(Nc2nc(N3CCCC3)c3ccccc3n2)cc1 | 27.7 | 153.0* | 21.0 | 107.0 | 197.0 | 93.0* | 109.0
CC(=O)Nc1ccc(OCC(O)CN2C(C)(C)CC(O)CC2(C)C)cc1 (configuration not stated) | 1.4 | 96.0 | -1.0 | 74.0*[inhibitor] | 102.0 | -3.0 | 100.0
Cc1ccc(C(=O)N(C)CC(=O)Nc2cccc(C)c2C)o1 | -13.9 | 104.0 | 8.0 | 103.0 | . | . | .
CC(=O)N1CCN(c2ccc(NC(=O)c3cccc(OCc4ccccc4)c3)cc2)CC1 | 3.7 | 92.0 | -3.0 | 94.0 | . | . | .
CCOCc1nnc(NC(=O)c2c(OC)cccc2OC)s1 | -0.9 | 137.0* | 15.0 | 115.0 | 100.0 | -2.0 | 103.0
CCCn1c(CNC(=O)Cc2ccccc2)nc2ccccc21 | -5.2 | 38.0*[inhibitor] | -10.0 | 32.0*[inhibitor] | 102.0 | 2.0 | 101.0
O=C(NNC(=O)c1csc(N2CCOCC2)n1)c1ccc(=O)[nH]c1 | 12.4 | . | . | . | . | . | .
CCN1CCN(C(c2ccccc2)c2nnnn2Cc2ccc3c(c2)OCO3)CC1 (configuration not stated) | 4.5 | 108.0 | 7.0 | 106.0 | . | . | .
SMILES | UBC13 polyUb | MEKK2 WT-MEK5 | MEKK2 mut-MEK5 | MEKK3 PB1 HTS | MEKK2wt confirm | MEKK2mut confirm | MEKK3 confirm
CN(C)S(=O)(=O)c1ccc(C(=O)OCC(=O)Nc2sc3c(c2C#N)CCCCC3)cc1 | 10.8 | 103.0 | 3.0 | 108.0 | . | . | .
Cc1ccccc1OCC(=O)NCc1ccccc1 | -7.0 | 100.0 | 3.0 | 102.0 | . | . | .
COc1ccc(CCN2CC(C(=O)NCCc3cccnc3)CCC2=O)cc1 (configuration not stated) | 2.2 | 94.0 | -6.0 | 97.0 | . | . | .
O=C(NC1CC2CCCC(C1)N2Cc1ccco1)NC12CC3CC(CC(C3)C1)C2 (configuration not stated) | 0.3 | 125.0 | 6.0 | 132.0* | 110.0 | 12.0 | 105.0
CCCCNC(=S)Nc1ccc(-c2nc3ccc(C)cc3s2)cc1 | -8.1 | 105.0 | 0.0 | 134.0* | 105.0 | 3.0 | 107.0
COC(=O)c1ccc(N2C(=O)Nc3ccccc3N2O)cc1 | 1.0 | 53.0 | -31.0 | 50.0*[inhibitor] | 99.0 | -3.0 | 103.0
C=CCC[C@@H](Cc1ccc(F)cc1)C(=O)OC[C@@H](Cc1ccccc1)NC(=O)[C@H](CC=C)CC(=O)NCCO | 14.4 | . | . | . | . | . | .
Cc1cccnc1NC(=O)c1csnn1 | 0.3 | 30.0*[inhibitor] | 5.0 | 65.0*[inhibitor] | 100.0 | 1.0 | 101.0
COc1cc(C(=S)N2CCCCC2)ccc1OCC(=O)N1CCCC1 | 0.7 | 118.0 | 5.0 | 124.0* | 99.0 | -2.0 | 104.0
O=S(=O)(NCCN1CCOCC1)c1cccc(C(F)(F)F)c1 | -4.9 | 98.0 | 4.0 | 98.0 | . | . | .
Cc1cc(C(=O)CSc2nnc(CCC(N)=O)n2C)c(C)n1C1CC1 | -5.2 | . | . | . | . | . | .
C#CCOCCOCCOCCNc1nc(N2CCN(C(=O)CCCCCCCCCCNC(=O)Cn3cc(C[C@@H](C)O)nn3)CC2)nc(N2CCN(C(=O)CCCCCCCCCCNC(=O)[C@H](CCCCN)n3cc(CCCC(=O)O)nn3)CC2)n1 | 43.9 | . | . | . | . | . | .
CCCCNC(=O)CCCCn1c(=S)[nH]c2c([nH]c3ccc(OC)cc32)c1=O | -18.9 | 97.0 | 1.0 | 101.0 | . | . | .
Cc1ccc(C(=O)NCCc2nnc3ccc(SCC(=O)Nc4c(C)cc(C)cc4C)nn23)cc1 | -3.1 | 108.0 | 1.0 | 133.0* | 103.0 | 2.0 | 101.0
COc1ccc(-c2cc(C)no2)cc1S(=O)(=O)NCC(C)c1ccccc1 (configuration not stated) | -4.3 | 93.0 | 1.0 | 102.0 | . | . | .
CC(C)CC(=O)N=C1SC2CS(=O)(=O)CC2N1Cc1ccccc1Cl (configuration not stated) | -3.1 | 101.0 | 4.0 | 106.0 | . | . | .
O=C(O)C1CCCN(S(=O)(=O)c2ccc(Br)cc2)C1 (configuration not stated) | -3.2 | 18.0*[inhibitor] | -55.0 | 11.0*[inhibitor] | 101.0 | 2.0 | 101.0
CCC(CO)[n+]1c(C)cc(/C=C2\Sc3ccccc3N2Cc2ccccc2)cc1C (configuration not stated) | . | 63.0*[inhibitor] | -5.0 | 79.0 | 107.0 | 11.0 | 100.0
